Unmarked numbers belong to inactive results. Results filed as inconclusive are left out. Calls of active or inactive are those of the source. Unless noted, calls come from the whole dose curve; as a rule, active = well fitted curve in the direction sought with a large enough effect; inconclusive = small, poorly fitted or top-dose-only effect, or another doubt; inactive = no such curve, though single readings can be large; an effect the other way counts as inactive or inconclusive.

From PubChem BioAssay (NCATS) come the findings set out here.

In experiment [1] the target is Rap guanine nucleotide exchange factor 3 (Homo sapiens) (UniProt O95398). Kind of experiment: Counterscreen qHTS for antagonist of cAMP-regulated guanine nucleotide exchange factor 3 (EPAC1) (AID 1645888). Note: % of control where 0% means no effect. Put shortly: (§1)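 Measured: fluorescence of BODIPY-GDP bound to Rap1B, which falls as exchange proceeds. Conditions include 50 uM competing GDP, 5 and 30 min reads, and a later cAMP challenge for antagonist detection.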
Chain of Rap guanine nucleotide exchange factor 3 (Homo sapiens) (O95398 whole entry, looked up): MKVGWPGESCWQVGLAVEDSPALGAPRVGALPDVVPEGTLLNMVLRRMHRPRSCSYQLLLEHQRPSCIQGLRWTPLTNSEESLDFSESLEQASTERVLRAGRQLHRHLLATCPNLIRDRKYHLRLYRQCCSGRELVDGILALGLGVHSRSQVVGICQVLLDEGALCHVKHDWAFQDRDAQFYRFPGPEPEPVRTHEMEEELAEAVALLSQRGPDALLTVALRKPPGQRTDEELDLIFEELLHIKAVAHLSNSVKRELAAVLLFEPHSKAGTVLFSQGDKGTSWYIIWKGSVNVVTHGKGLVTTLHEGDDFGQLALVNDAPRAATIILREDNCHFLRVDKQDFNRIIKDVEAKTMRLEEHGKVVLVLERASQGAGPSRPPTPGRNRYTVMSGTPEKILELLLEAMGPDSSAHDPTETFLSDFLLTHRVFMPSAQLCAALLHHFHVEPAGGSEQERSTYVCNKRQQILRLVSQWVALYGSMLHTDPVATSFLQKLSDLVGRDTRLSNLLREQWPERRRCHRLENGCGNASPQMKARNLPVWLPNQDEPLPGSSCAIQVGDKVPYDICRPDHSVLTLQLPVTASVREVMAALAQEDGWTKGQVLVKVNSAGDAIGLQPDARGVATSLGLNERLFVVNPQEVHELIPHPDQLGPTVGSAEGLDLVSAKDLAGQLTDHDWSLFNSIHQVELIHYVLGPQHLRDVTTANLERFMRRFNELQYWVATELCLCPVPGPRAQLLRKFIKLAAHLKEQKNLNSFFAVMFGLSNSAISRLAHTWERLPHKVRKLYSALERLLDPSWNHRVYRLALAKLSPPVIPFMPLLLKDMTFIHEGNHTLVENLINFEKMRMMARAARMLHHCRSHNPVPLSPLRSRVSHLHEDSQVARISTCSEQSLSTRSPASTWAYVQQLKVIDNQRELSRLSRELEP
A general note: Counterscreens check selectivity or assay interference.

Experiment [2] has as its target DNA repair nuclease/redox regulator APEX1 (Homo sapiens) (UniProt P27695). Kind of experiment: qHTS Validation Assay for Inhibitors of the Human Apurinic/apyrimidinic Endonuclease 1 (APE1) (AID 1705;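 note: TAMRA fluorescence gain over two minutes as APE1 cuts a quenched THF abasic duplex; series mostly up to about 57 µM; % is set by controls: 0 for no effect and ±100 for the full control effect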). Put shortly:
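Substrate: 50 nM final fluorophore/quencher THF-abasic duplex. Enzyme preincubated with compounds 15 min, RT. Progress derived from fluorescence difference, third minus first kinetic read.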

A short description of experiment [3]: Counterscreen for APE1 Inhibitors: Fluorescent Dye Displacement Validation Assay (AID 1707).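 Note: plate controls were ThO with dsDNA and no compound for no effect and ThO without dsDNA for full effect.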 Put shortly:
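Counterscreen flags promiscuous DNA binders: compounds displacing ThO from duplex DNA (abasic THF site, 50 nM) reduce 540 nm emission (480 nm excitation). ThO 250 nM final; Tris-HCl pH 7.5 with NaCl, MgCl2 and Tween-20.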

A short description of experiment [4]: qHTS for differential inhibitors of proliferation of Plasmodium falciparum line 7G8 (AID 1815).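 For activity change, negative = inhibition: plate controls were vehicle wells for no effect and reference inhibitor wells for full effect.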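 Note: parasite growth measured after three days of incubation.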 Note: potency is the fitted concentration of half-maximal effect. For orientation: qHTS replaces the single test concentration by a dilution series.
A short description of experiment [5]: qHTS for differential inhibitors of proliferation of Plasmodium falciparum line 3D7 (AID 1876). Note: potency is the fitted concentration of half-maximal effect.
Experiment [6] can be described thus: qHTS for differential inhibitors of proliferation of Plasmodium falciparum line D10 (AID 1877).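 For activity change, negative = inhibition: plate controls were vehicle wells for no effect and reference inhibitor wells for full effect.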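 Note: parasites grown with compound for 72 h before DNA staining.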 Note: potency is the fitted concentration of half-maximal effect.
Experiment [7] in a line: qHTS for differential inhibitors of proliferation of Plasmodium falciparum line Dd2 (AID 1882).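 Note: series mostly up to about 29 µM; plate controls were DMSO vehicle for no effect and 0.29 µM artemisinin for full effect; nearly all actives have a fitted effect of over 65% in size.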 The settings on record: Potency: Plasmodium falciparum Dd2 proliferation inhibition. Put shortly:
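SYBR Green DNA fluorescence (ex 485, em 535 nm) after overnight lysis quantifies parasite growth; compound exposure lasted 72 h at 37 C on infected red cells at 2.5% hematocrit, 0.3% parasitemia (final). Artemisinin 0.29 uM and vehicle wells define normalization.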

Experiment [8] in a line: qHTS for differential inhibitors of proliferation of Plasmodium falciparum line W2 (AID 1883).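 For activity change, negative = inhibition: 0% = vehicle wells and -100% = control inhibitor wells.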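 Note: parasites grown with compound for 72 h before lysis and staining.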 Note: potency is the fitted concentration of half-maximal effect. The settings on record: Potency: Plasmodium falciparum W2 proliferation inhibition.
A short description of experiment [9]: qHTS for differential inhibitors of proliferation of Plasmodium falciparum line HB3 (AID 1886).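 For activity change, negative = inhibition: plate controls were vehicle for no effect and reference inhibitor for full effect.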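 Note: parasites grown with compound for 72 h before SYBR Green readout.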 Note: potency is the fitted concentration of half-maximal effect. The settings on record: Potency: Plasmodium falciparum HB3 proliferation inhibition.
In experiment [10] the target is Ferritin light chain (Equus caballus) (UniProt P02791). Nature of the experiment: qHTS Validation Assay for Identification of Novel General Anesthetics (AID 2323). Note: series mostly up to about 77 µM; % is set by controls: 0 for no effect and ±100 for the full control effect. Put shortly:
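Normalized fluorescence response, scaled between free 1-AMA and 1-AMA/apoferritin complex, fitted to a four-parameter Hill equation for concentration-effect values. Binding mix: 10 uM horse-spleen apoferritin, 50% saturated 1-AMA in PBS; read 380/535 nm after 10 min.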

In experiment [11] the target is ATP-dependent DNA helicase Q1 (Homo sapiens) (UniProt P46063). Nature of the experiment: qHTS Validation Assay for Inhibitors of RecQ-Like Dna Helicase 1 (RECQ1) (AID 2353).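 Note: plate controls were DMSO vehicle for no effect and enzyme-free control for full effect.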 Put shortly:
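RECQ1T1 50 nM; forked duplex (20 bp + 30-nt ss tails) 200 nM, ATP 2 mM final; pH 8.0, 2 mM MgCl2, 2.5 ug/ml poly(dI-dC); 15 min compound preincubation; discontinuous kinetic read over 2 h at RT.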

A short description of experiment [12]: Quantitative high throughput screen for delayed death inhibitors of the malarial parasite plastid, 96 hour incubation (AID 488745).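 Note: luciferase-expressing P. falciparum in erythrocytes at 2% hematocrit and 0.1% parasitemia; series mostly up to about 29 µM; % is set by controls: 0 for no effect and ±100 for the full control effect; nearly all actives have a fitted effect of over 70% in size.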 Put shortly: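 Readout is firefly luciferase luminescence from an integrated reporter in P. falciparum; lower signal marks inhibited growth. Cultures at 2% hematocrit and 0.1% parasitemia were treated with compound across two generations (96 h, 37 C, 5% CO2).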

For experiment [13], the target named is Transient receptor potential cation channel subfamily V member 1 (Homo sapiens) (UniProt Q8NER1). Kind of experiment: HTS Assay for Compounds that Act as Enhancers of the Vanilloid Receptor 1 (AID 488979). Note: 0% is about no effect. Put shortly: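 TRPV1-expressing cells loaded with Fluo-8 calcium dye; compounds added and calcium influx read kinetically for 3 min (agonist phase), then capsaicin at EC20 added and read 2 min more for enhancement. Fluorescence ex 480/em 520 nm.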
Chain of Transient receptor potential cation channel subfamily V member 1 (Homo sapiens) (Q8NER1 whole entry, looked up): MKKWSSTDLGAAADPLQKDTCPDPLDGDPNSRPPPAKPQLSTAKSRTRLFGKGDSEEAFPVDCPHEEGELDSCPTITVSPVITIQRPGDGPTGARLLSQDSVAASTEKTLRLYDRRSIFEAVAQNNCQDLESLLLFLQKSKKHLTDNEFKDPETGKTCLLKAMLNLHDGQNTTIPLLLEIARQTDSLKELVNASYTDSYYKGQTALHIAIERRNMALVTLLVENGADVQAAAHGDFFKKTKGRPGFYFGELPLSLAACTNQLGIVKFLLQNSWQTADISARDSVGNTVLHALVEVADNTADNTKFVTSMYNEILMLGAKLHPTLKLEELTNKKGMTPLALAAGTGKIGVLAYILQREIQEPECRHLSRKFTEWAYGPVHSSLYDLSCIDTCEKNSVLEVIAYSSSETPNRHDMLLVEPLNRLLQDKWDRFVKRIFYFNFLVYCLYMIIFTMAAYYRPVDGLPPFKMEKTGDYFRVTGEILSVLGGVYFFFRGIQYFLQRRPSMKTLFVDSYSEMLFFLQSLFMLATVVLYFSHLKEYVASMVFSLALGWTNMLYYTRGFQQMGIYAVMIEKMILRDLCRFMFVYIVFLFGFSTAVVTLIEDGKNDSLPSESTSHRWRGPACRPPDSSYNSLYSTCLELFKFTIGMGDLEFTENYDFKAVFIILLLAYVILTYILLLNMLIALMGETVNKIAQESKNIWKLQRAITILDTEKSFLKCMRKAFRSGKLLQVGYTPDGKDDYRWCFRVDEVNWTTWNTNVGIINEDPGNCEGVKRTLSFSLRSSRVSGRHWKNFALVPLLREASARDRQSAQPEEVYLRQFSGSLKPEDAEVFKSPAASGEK

The target of experiment [14] is Thyrotropin-releasing hormone receptor (Homo sapiens) (UniProt P34981). Kind of experiment: qHTS for Small Molecule Agonists and Allosteric Enhancers of Human TRH Receptor: Validation Screen for Agonists (AID 493127;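 active = calcium activation more than 3 SD above the typical response in the agonist read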;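 note: intracellular calcium rise by fluo-8 fluorescence before TRH EC20 addition; 0% is about no effect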). The settings on record: TRH receptor agonist cell assay; at 2 µM; active compounds read high. Put shortly:
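Compounds are added by online pintool to dye-loaded TRHR cells while fluorescence is recorded every second. A rise in calcium signal during the agonist read marks activation; a later 10 nM TRH addition (EC20) serves the separate enhancer mode.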

For experiment [15], the target named is Galactokinase (Homo sapiens) (UniProt P51570). Kind of experiment: qHTS Validation Assay for Inhibitors of Human Galactokinase (GALK) (AID 493189). Note: 0% is about no effect. Put shortly:
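Enzyme activity is inferred from ATP consumption: human GALK phosphorylates galactose (100 uM) using 35 uM ATP for 1 h at room temperature, and luciferase-based Kinase-Glo Plus reports unconsumed ATP.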

Experiment [16] in a line: Validation screen for small molecules that induce DNA re-replication in SW480 colon adenocarcinoma cells (AID 504364). Note: potency is the fitted concentration of half-maximal effect. Put shortly: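 Image-based qHTS: compounds were incubated with SW480 cells for 48 hr, nuclei stained with Hoechst, and per-nucleus fluorescence intensity scanned to flag cells with excess DNA content.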
Experiment [17] has as its target M-phase phosphoprotein 8 (Homo sapiens) (UniProt Q99549). Kind of experiment: qHTS Validation Assay for Inhibitors for MPP8 Chromodomain Interactions with Methylated Histone Tails (AID 488949).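 Note: AlphaScreen signal from MPP8 chromodomain bound to biotinylated H3K9me3 peptide; top concentration of the series differs between compounds; % is set by controls: 0 for no effect and ±100 for the full control effect; nearly all actives have a fitted effect of over 55% in size.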 Put shortly: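 Chemiluminescent proximity assay: histidine-tag capture via nickel acceptor beads, biotin peptide via streptavidin donor beads. Protein and peptide each at 50 nM, pH 7.4, with 30 min incubations at room temperature for complex formation, compound exposure and bead binding.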

Experiment [18] addresses Voltage-gated inwardly rectifying potassium channel KCNH2 (Homo sapiens) (UniProt Q12809). Nature of the experiment: qHTS Assay for Small Molecule Inhibitors of the Human hERG Channel Activity (AID 588834).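 Note: top concentration of the series differs between compounds; % is set by controls: 0 for no effect and ±100 for the full control effect; lower thallium flux fluorescence means stronger hERG block; nearly all actives have a fitted effect of over 50% in size.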 Put shortly: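 Homogeneous FluxOR thallium flux assay using hERG-expressing U2OS cells (BacMam). Compound treatment about 10 minutes preceded stimulation; reduced fluorescence taken as channel block.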

Experiment [19] deals with Rap guanine nucleotide exchange factor 3 (Homo sapiens) (UniProt O95398). Kind of experiment: Counterscreen qHTS for agonist of cAMP-regulated guanine nucleotide exchange factor 3 (EPAC1) (AID 1645889). For activation: % of control where 0% means no effect. Note: nearly all actives have a fitted effect of over 40% in size. Note: potency is the fitted concentration of half-maximal effect. Put shortly:
as §1

Experiment [20] has as its target Endonuclease 4 (Escherichia coli (strain K12)) (UniProt P0A6C1). Nature of the experiment: Counterscreen for APE1 Inhibitors: qHTS Validation Assay for Inhibitors of Endonuclease IV (AID 1708). Note: % is set by controls: 0 for no effect and ±100 for the full control effect. Put shortly: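 Enzyme (2 nM) + compound, 15 min RT; add 50 nM TAMRA/BHQ-2 THF-site dsDNA; kinetic read ex525/em598, 3 reads/60 s; activity = read 3 − read 1. Buffer Tris pH 7.5, 50 mM NaCl, 2 mM MgCl2, DTT, Tween-20.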

Experiment [21] in a line: qHTS for differential inhibitors of proliferation of Plasmodium falciparum line GB4 (AID 1816).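 Note: potency is the fitted concentration of half-maximal effect; parasite growth measured after 72 h incubation.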 The settings on record: Potency: Plasmodium falciparum GB4 proliferation inhibition.
Experiment [22] in a line: qHTS Assay for Modulators of Human Peripheral Myelin Protein 22 (PMP22) Expression/Activity (AID 1967; active = well fitted curve in the direction sought with a large enough effect in the signal ratio; the % refers to the signal ratio;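 note: 0% = untreated cells and 100% end not stated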). Put shortly: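 Engineered MSC80 cells, Pmp22-promoter green and EF-alpha red luciferase reporters; 24h compound treatment at 37 °C. Concentration-response fits on green, red and ratio signals, each overlap-corrected, with %Activity normalized to untreated wells.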
In experiment [23] the target is RecQ-like DNA helicase BLM (Homo sapiens) (UniProt P54132). Kind of experiment: qHTS Validation Assay for Inhibitors of Bloom's syndrome helicase (BLM) (AID 2364).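 Note: plate controls were DMSO vehicle for no effect and enzyme-free control for full effect.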 Put shortly: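 BLM 50 nM in 25 mM Tris-HCl pH 8.0, 5 mM NaCl, 2 mM MgCl2, 1 mM DTT, 0.01% Tween-20, 2.5 ug/ml poly(dI-dC); 15 min cpd preinc, RT. Start: 200 nM forked DNA + 2 mM ATP (final). TAMRA read, 2 reads 2 h apart.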

Experiment [24] can be described thus: Validation screen for small molecules that induce DNA re-replication in MCF 10A normal breast cells (AID 463097). Note: 0% is about no effect; nearly all actives have a fitted effect of over 60% in size. Put shortly: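 Following 48 hr compound incubation (37 C, 5% CO2), MCF 10A cells receive Hoechst for 40 min at 37 C. Nuclei are then scanned (excitation 405 nm, emission 500-530 nm) for total fluorescence intensity.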

Chain of Galactokinase (Homo sapiens) (P51570 whole entry, looked up): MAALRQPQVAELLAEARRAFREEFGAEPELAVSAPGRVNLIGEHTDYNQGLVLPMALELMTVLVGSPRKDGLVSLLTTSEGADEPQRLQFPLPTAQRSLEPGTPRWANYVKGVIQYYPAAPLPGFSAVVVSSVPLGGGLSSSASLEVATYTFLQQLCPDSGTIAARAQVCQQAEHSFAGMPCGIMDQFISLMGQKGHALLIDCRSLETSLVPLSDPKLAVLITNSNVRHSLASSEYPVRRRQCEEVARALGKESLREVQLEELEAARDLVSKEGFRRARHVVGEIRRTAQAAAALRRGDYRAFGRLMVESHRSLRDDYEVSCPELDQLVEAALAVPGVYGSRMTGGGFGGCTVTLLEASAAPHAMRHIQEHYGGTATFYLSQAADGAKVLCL
Chain of ATP-dependent DNA helicase Q1 (Homo sapiens) (P46063 whole entry, looked up): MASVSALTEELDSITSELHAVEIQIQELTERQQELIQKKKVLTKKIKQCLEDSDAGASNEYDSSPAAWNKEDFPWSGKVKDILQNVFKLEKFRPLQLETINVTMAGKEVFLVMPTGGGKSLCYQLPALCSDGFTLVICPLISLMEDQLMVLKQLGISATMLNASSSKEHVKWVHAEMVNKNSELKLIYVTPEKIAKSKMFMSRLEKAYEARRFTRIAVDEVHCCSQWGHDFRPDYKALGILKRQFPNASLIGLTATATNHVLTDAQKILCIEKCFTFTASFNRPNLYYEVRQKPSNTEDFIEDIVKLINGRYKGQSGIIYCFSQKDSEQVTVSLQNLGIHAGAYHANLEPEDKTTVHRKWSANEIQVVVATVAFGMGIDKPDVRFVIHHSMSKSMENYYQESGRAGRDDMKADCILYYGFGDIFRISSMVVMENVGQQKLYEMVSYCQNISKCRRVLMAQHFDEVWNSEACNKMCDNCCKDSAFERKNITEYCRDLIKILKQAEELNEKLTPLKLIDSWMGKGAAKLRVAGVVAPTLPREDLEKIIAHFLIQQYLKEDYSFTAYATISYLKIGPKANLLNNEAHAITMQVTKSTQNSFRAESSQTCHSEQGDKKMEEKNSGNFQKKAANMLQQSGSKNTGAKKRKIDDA
Chain of DNA repair nuclease/redox regulator APEX1 (Homo sapiens) (P27695 whole entry, looked up): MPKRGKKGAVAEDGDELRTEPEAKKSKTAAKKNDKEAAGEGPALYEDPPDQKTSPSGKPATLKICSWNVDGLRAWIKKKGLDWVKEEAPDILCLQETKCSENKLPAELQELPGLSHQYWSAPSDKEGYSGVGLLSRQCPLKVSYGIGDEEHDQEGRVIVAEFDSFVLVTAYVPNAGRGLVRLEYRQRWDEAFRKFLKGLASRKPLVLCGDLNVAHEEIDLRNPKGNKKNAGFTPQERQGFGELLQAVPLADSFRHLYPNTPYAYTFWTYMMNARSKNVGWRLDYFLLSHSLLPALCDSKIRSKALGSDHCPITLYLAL
Chain of Ferritin light chain (Equus caballus) (P02791 2-175 limits assumed): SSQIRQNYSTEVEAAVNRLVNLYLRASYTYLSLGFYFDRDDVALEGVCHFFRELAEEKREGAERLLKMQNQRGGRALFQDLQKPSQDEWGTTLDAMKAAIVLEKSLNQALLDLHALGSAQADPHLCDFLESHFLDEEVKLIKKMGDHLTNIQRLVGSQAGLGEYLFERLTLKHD
Chain of M-phase phosphoprotein 8 (Homo sapiens) (Q99549 whole entry, looked up): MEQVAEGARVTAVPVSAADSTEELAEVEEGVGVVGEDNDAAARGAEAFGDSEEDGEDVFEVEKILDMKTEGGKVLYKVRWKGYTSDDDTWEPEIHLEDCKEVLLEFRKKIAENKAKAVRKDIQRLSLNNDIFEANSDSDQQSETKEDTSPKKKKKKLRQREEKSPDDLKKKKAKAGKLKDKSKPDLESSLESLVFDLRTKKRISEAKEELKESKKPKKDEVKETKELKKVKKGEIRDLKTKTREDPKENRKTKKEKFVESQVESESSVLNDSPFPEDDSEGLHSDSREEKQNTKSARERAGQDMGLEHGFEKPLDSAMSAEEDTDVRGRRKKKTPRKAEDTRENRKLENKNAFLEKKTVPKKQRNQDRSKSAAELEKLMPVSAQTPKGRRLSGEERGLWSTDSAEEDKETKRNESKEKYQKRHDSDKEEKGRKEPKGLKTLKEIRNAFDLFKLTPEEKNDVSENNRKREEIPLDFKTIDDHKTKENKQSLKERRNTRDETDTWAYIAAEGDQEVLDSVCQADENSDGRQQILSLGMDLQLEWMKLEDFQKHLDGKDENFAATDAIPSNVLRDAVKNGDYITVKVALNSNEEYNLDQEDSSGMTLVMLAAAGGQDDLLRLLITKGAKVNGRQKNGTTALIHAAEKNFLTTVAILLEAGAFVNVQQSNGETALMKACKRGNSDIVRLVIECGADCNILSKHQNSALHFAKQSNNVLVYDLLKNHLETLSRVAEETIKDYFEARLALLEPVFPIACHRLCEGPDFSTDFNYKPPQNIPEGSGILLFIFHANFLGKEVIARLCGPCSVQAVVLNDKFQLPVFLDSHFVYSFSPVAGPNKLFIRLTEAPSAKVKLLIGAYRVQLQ
Chain of Thyrotropin-releasing hormone receptor (Homo sapiens) (P34981 whole entry, looked up): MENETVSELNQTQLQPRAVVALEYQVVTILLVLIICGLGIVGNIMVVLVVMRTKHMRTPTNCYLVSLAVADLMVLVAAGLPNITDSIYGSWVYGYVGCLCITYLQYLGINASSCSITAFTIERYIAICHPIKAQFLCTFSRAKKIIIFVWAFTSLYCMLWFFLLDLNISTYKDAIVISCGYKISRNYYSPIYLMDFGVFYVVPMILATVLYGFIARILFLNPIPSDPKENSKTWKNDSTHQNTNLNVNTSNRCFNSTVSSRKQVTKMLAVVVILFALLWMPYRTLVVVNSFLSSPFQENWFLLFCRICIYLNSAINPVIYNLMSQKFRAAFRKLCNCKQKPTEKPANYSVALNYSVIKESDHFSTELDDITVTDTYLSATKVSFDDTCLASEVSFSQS

On to `CCc1ccccc1NC1c2ccccc2C(=O)N1Cc1ccco1` (stereo unspecified), for which, in experiment [1], the activity change, negative = inhibition was -4.2% [at 30.8 µM].

Consider `CCOC(=O)c1c(-c2ccccc2)oc2ccc(O)cc12`, for which the Potency entry in experiment [1] was “inactive”.

In the case of `COc1cc2c(cc1O)CCC1C2CC[C@]2(C)[C@@H](O)CC[C@@H]12` (stereo partly specified), the Potency result in [2], in experiment [4], in experiment [5], in experiment [6], in experiment [7] and in [9] was “inactive” throughout. In experiment [12], the Potency result is “inactive”. Besides, the molecule was called inactive in experiment [3], in experiment [10], in [11], in experiment [13] and in experiment [15]. The results for the Potency in [8] and in experiment [16] were 15.8 µM (active) and 4.61 µM (active), respectively. The activation in experiment [14] is 1%.

`Nc1nc(Cl)nc2c1ncn2[C@@H]1O[C@H](COP(=O)(O)OP(=O)(O)OP(=O)(O)O)[C@H](O)[C@H]1O`: the Potency result in experiment [2], in experiment [4], in experiment [5], in experiment [6], in experiment [7] and in experiment [8] was “inactive” each time. In addition, the Potency entry in [9], in [12], in [17], in experiment [16] and in experiment [18] was “inactive” throughout. Further, the molecule was called inactive in experiment [3], in experiment [10], in experiment [11], in [13] and in experiment [15]. Also, the activation in experiment [14] was 6.94%.

With `COc1ccc(C(=O)Nc2ccccc2C(=O)O)cc1NC(=O)C(c1ccccc1)c1ccccc1`, the Potency in experiment [19] is 112 µM (active).

In the case of `CC(=O)O[C@]1(C(C)=O)CC[C@H]2C3C=C(Cl)C4=CC(=O)[C@@H]5C[C@H]5[C@]4(C)C3CC[C@@]21C` (stereo partly specified), the Potency entry in experiment [2], in experiment [20], in [12], in experiment [17] and in experiment [16] was “inactive” each time. In addition, the Potency was 12.6 µM (active) in [4]; 10 µM (active) in experiment [21]; 8.91 µM (active) in experiment [5]; 14.1 µM (active) in experiment [6]; 8.91 µM (active) in experiment [8]; 12.6 µM (active) in experiment [9]. The call in [11], in experiment [13] and in experiment [15] was inactive.

Turning to `CCOC(=O)c1sc(NC(=O)CN2C(=O)NC3(CC(C)CC(C)(C)C3)C2=O)cc1C` (stereo unspecified), the Potency in experiment [19] was 89.1 µM (active).

In the case of `CN1CCN(CC/C=C2/c3ccccc3Sc3ccc(S(=O)(=O)N(C)C)cc32)CC1`, the Potency entry in experiment [2], in [7], in [23], in experiment [24] and in experiment [16] was “inactive” in each case. The result in experiment [3], in experiment [22], in experiment [10], in experiment [11] and in experiment [15] was inactive. Moreover, the Potency in [4] is 7.08 µM (active); in experiment [21] it was 11.2 µM (active); in experiment [5] it was 10 µM (active); in experiment [8], 5.01 µM (active).

For `CN(C)/C=C/c1onc(-c2c(Cl)cccc2Cl)c1C#N`, the Potency entry in experiment [1] and in experiment [19] was “inactive” in each case.
